# Measured values as given in PubChem BioAssay (NCI).
# This is part of a sample that, as a whole, favours compounds with a hit. Of some 79,000 tested, about 15% had one in any assay. Values without a mark were called inactive. Active and inactive are the calls of the source. No stated cut-off is given here; in the data, active means growth inhibition above about 70%; inactive means the rest.
# How the values were obtained:
# [1] = NCI Yeast Anticancer Drug Screen. Data for the sgs1 mgt1 strain (AID 161);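 further: 0% = growth of cultures given vehicle only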; conditions: S. cerevisiae sgs1 mgt1 strain, stronger effect = higher value
# Method in brief: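 Yeast cells carrying a defined DNA-repair defect were exposed to test compounds. Growth inhibition was measured relative to vehicle-treated controls.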
# [2] = NCI Yeast Anticancer Drug Screen. Data for the CLN2oe strain (AID 163);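 further: 0% = growth of vehicle-only control cultures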; conditions: S. cerevisiae CLN2oe strain, stronger effect = higher value
# Method in brief: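 Compound-treated yeast; growth vs vehicle ctrl = % inhibition. Genetically altered strain (cell-cycle control).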
# [3] = NCI Yeast Anticancer Drug Screen. Data for the cln2 rad14 strain (AID 165);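 further: 0% = growth equal to vehicle treated cultures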; conditions: S. cerevisiae cln2 rad14 strain, stronger effect = higher value
# Method in brief: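 Growth inhibition, relative to vehicle-treated controls, is the read-out. The test organism is a yeast strain with defined genetic alterations, cln2 rad14.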
# [4] = NCI Yeast Anticancer Drug Screen. Data for the bub3 strain (AID 167); conditions: S. cerevisiae bub3 mutant strain, stronger effect = higher value
# Method in brief: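 Readout: yeast growth inhibition, expressed relative to vehicle-only wells. The test organism is a mutant strain from a panel with lesions in DNA repair or checkpoint genes.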
# [5] = NCI Yeast Anticancer Drug Screen. Data for the wt2 strain (AID 169);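 further: 0% = growth of vehicle-treated yeast cultures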; conditions: S. cerevisiae wt2 strain growth inhibition, stronger effect = higher value
# Method in brief: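 Compound exposure of yeast; growth compared with vehicle controls; inhibition reported.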
# [6] = NCI Yeast Anticancer Drug Screen. Data for the mlh1 strain (AID 171);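 further: 0% = growth of vehicle-treated control cultures of the same strain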; conditions: S. cerevisiae mlh1 strain growth inhibition, stronger effect = higher value
# Method in brief: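 Compounds are applied to a genetically altered yeast strain, and its growth is compared with that of vehicle-treated cultures to give percent inhibition.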
# [7] = NCI Yeast Anticancer Drug Screen. Data for the sgs1 strain (AID 173);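 further: 0% = growth of vehicle-only control cultures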; conditions: S. cerevisiae sgs1 mutant, stronger effect = higher value
# Method in brief: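 Compounds applied to genetically altered yeast; growth compared with vehicle-treated cultures to give % inhibition.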
# [8] = NCI Yeast Anticancer Drug Screen. Data for the mlh1 rad18 strain (AID 175); conditions: S. cerevisiae mlh1 rad18 strain growth inhibition, stronger effect = higher value
# Method in brief: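 Cells of a genetically altered yeast strain, deficient in DNA damage repair, were treated with compound. Their growth was then compared with that of vehicle-treated cultures to give inhibition.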
# [9] = NCI Yeast Anticancer Drug Screen. Data for the rad18 strain (AID 177); conditions: S. cerevisiae rad18 mutant growth inhibition, stronger effect = higher value
# Method in brief: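 Compounds are applied to a repair-deficient yeast strain, and growth is compared with that of vehicle-treated cultures to give percent inhibition.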
# [10] = at 5.0 µM (retest, dose inferred, filed as 0.5)
# [11] = at 50.0 µM (retest, dose inferred, filed as 5.0)
smiles,measurement,setting,value
Cc1c2c(nc3ccccc13)C(=O)c1cccnc1C2=O,growth inhibition,[1]; [10],1%
same,growth inhibition,[1]; [11],78% (active)
same,growth inhibition,[1]; at 50.0 µM,79.2% (active)
same,growth inhibition,[2]; at 1.2 µM,-8%
same,growth inhibition,[2]; at 3.7 µM,1%
same,growth inhibition,[2]; at 11.0 µM,3%
same,growth inhibition,[2]; at 33.0 µM,11%
same,growth inhibition,[2]; at 100.0 µM,78% (active)
same,growth inhibition,[3]; [10],-1%
same,growth inhibition,[3]; [11],72% (active)
same,growth inhibition,[3]; at 50.0 µM,64%
same,growth inhibition,[4]; at 1.2 µM,5%
same,growth inhibition,[4]; at 3.7 µM,7%
same,growth inhibition,[4]; [10],12%
same,growth inhibition,[4]; at 11.0 µM,-13%
same,growth inhibition,[4]; at 33.0 µM,4%
same,growth inhibition,[4]; [11],83% (active)
same,growth inhibition,[4]; at 50.0 µM,75.7% (active)
same,growth inhibition,[4]; at 100.0 µM,83% (active)
same,growth inhibition,[5]; at 1.2 µM,3%
same,growth inhibition,[5]; at 3.7 µM,-3%
same,growth inhibition,[5]; at 11.0 µM,17%
same,growth inhibition,[5]; at 33.0 µM,20%
same,growth inhibition,[5]; at 100.0 µM,73% (active)
same,growth inhibition,[6]; at 1.2 µM,22%
same,growth inhibition,[6]; at 3.7 µM,15%
same,growth inhibition,[6]; at 11.0 µM,20%
same,growth inhibition,[6]; at 33.0 µM,17%
same,growth inhibition,[6]; at 100.0 µM,84% (active)
same,growth inhibition,[7]; at 1.2 µM,-9%
same,growth inhibition,[7]; at 3.7 µM,-11%
same,growth inhibition,[7]; at 11.0 µM,-9%
same,growth inhibition,[7]; at 33.0 µM,11%
same,growth inhibition,[7]; at 100.0 µM,81% (active)
same,growth inhibition,[8]; [10],19%
same,growth inhibition,[8]; [11],90% (active)
same,growth inhibition,[8]; at 50.0 µM,84% (active)
same,growth inhibition,[9]; at 1.2 µM,-11%
same,growth inhibition,[9]; at 3.7 µM,-5%
same,growth inhibition,[9]; at 11.0 µM,0%
same,growth inhibition,[9]; at 33.0 µM,23%
same,growth inhibition,[9]; at 100.0 µM,90% (active)
